Unmarked numbers belong to inactive results. The source made the active and inactive calls.
Biological target: Dihydroorotate dehydrogenase (quinone), mitochondrial (Plasmodium falciparum (isolate 3D7)) (UniProt Q08210)
Test: inhibition of P. falciparum DHODH – biochemical, C-terminal His tag, absorbance 600 nm, primary screen (AID 1175);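 further: recombinant parasite enzyme with a five histidine tag at its C terminus; test concentration not given here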
Settings: PfDHODH enzyme, DCIP absorbance 600 nm; higher = more signal, called active from +8 up or from −8 down

Chain of Dihydroorotate dehydrogenase (quinone), mitochondrial (Plasmodium falciparum (isolate 3D7)) (Q08210 whole entry, looked up): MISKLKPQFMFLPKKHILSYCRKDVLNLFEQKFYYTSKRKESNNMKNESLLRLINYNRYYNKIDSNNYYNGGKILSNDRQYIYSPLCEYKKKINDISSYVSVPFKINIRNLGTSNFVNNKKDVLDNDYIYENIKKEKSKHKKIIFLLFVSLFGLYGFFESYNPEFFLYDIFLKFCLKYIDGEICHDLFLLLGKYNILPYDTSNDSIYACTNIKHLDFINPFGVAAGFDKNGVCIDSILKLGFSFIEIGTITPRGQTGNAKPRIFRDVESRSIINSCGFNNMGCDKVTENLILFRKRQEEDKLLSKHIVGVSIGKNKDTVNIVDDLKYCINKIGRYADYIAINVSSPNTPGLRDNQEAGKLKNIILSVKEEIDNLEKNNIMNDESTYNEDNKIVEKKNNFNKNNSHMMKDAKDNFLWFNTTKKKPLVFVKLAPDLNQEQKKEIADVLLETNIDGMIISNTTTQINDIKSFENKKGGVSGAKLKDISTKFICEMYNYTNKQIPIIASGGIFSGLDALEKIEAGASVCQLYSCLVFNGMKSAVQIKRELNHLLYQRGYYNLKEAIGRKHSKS

Point of comparison: `COC(=O)C(CC#Cc1ccc2c(c1)[C@]1(C(=O)N2)[C@H](c2ccc(OCCO)cc2)N2[C@H](c3ccccc3)[C@H](c3ccccc3)OC(=O)[C@H]2[C@@H]1C(=O)N1CCc2cc(OC)c(OC)cc2C1)C(=O)OC`, composite z-score -4.19. Against it:
- CCOC(=O)C[C@H]1[C@H](OC(=O)c2ccc(C(=O)c3ccccc3)cc2)[C@@H](NC(=O)c2ccccc2)c2cc(OCCCO)ccc2N1C(=O)Cc1ccc(OC)cc1 — higher, 0.107
- COCCOC(=O)N1C(=O)[C@@]2(c3cc(C#CCNC(N)=O)ccc31)[C@H](C(=O)Nc1nc3ccccc3s1)[C@H]1C(=O)O[C@H](c3ccccc3)[C@H](c3ccccc3)N1[C@@H]2c1ccc(OCCO)cc1 — higher, -0.716
- CC(C)OC(=O)C=C1C[C@@H](c2ccccn2)O[C@@H](c2ccccn2)O1 — higher, 0.409
- COc1ccc([Si](C)(C)[C@H]2[C@H](CC(=O)N3Cc4ccccc4C[C@H]3CO)O[C@@]3(C(=O)N(Cc4cccc(N5CCC5=O)c4)c4ccccc43)[C@@H]2C)cc1 — higher, -2.72
- COCCCNC(=O)[C@]1(CCC(=O)OC(C)(C)C)N=C(c2ccc(OCCCO)cc2)O[C@@H]1c1ccccc1CN=[N+]=[N-] — higher, 0.249
- COCCOC(=O)N1C(=O)[C@@]2(c3cc(C#CCC(C(=O)OC)C(=O)OC)ccc31)[C@H](c1ccccc1OCCO)N1[C@H](c3ccccc3)[C@H](c3ccccc3)OC(=O)[C@H]1[C@@H]2C(=O)NC[C@H](O)c1ccccc1 — higher, -0.398
- O=C1c2ccccc2[C@](Cc2ccccc2I)(C(=O)NCC(F)(F)F)[C@H](c2ccc(CO)cc2)N1Cc1ccccc1Cl — higher, -0.246
- C=C[C@@H](COC(=O)OC(C)(C)C)N(Cc1ccc(OC)cc1)S(=O)(=O)c1ccc(Br)cc1 — higher, -0.316
- CCS[C@H]1[C@@H](C(=O)O)[C@H](c2ccc(C)cc2)N(S(=O)(=O)c2ccc(C)cc2)[C@@H]1CC — higher, -1.03
- CN1C(=O)C2C=CC(C(O)C#Cc3ccccc3)N(N3CCCCC3)C2C1=O (stereo not drawn) — higher, -1.07
- O=C1O[C@H](c2ccccc2)[C@H](c2ccccc2)N2[C@H]1[C@@H](C(=O)N1CCCCCCC1)[C@]1(C(=O)Nc3ccc(C#CCCO)cc31)[C@H]2c1ccccc1OCCO — higher, 0.929
- CC(C)C(=C=CC[C@@H](O)c1ccc(OCCO)cc1)C[C@@H](O)COCc1ccccc1 — higher, -2.2
- CCCC[C@H]1OB(O)C[C@H]2C1=C(COC)Cn1c(=O)n(-c3ccccc3)c(=O)n12 — higher, -0.485
- CCC[C@@H]1C[C@@]1(CCC)[C@@H](NS(=O)(=O)c1cccc2cccnc12)c1ccc(Cl)cc1 — higher, 0.283
- [N-]=[N+]=Nc1ccccc1[C@@H]1OC(c2ccc(OCCCO)cc2)=N[C@]1(CCS(=O)(=O)c1ccccc1)C(N)=O — higher, 0.796
- COC(=O)[C@@]1(Cc2ccc(F)cc2)[C@H]2c3cc(C(=O)N(C)C)n(Cc4ccc(Cl)c(C(F)(F)F)c4)c3C[C@H]2CN1C(=O)c1ccccc1 — higher, 0.117
- CO[C@H]1O[C@H](CO)[C@@H](OC(=O)Nc2ccc(Oc3ccccc3)cc2)[C@H](OC(=O)Nc2ccc3c(c2)OCO3)[C@H]1OC(=O)Nc1ccc2c(c1)OCO2 — higher, -0.227
- CC(C)=CCCC(C)=CC(O)C1C=CC2C(=O)N(C)C(=O)C2N1Nc1ccccc1 (stereo not drawn) — higher, 0.0684
- CCOC(=O)C[C@H]1[C@H](OC(=O)c2ccc(-c3ccccc3)cc2)[C@@H](NC(=O)Cc2ccc(OC)cc2)c2cc(OCCCO)ccc2N1C(=O)c1ccccc1 — higher, 0.11
- CC(C)C[C@@H]1NC(=O)[C@@H]2C[C@H](C(=O)NCc3ccc(F)cc3)[C@H](c3cccc(OCCO)c3)N2C1=O — higher, -1.26
- NC(=O)NCC#Cc1ccc2c(c1)[C@]1(C(=O)N2)[C@H](c2ccccc2OCCO)N2[C@H](c3ccccc3)[C@H](c3ccccc3)OC(=O)[C@H]2[C@@H]1C(=O)Nc1nc2ccccc2s1 — higher, -1.12
- C=C(CCCC)/C(=C/C[C@@H](OC(=O)c1ccncc1)c1ccc(OCCO)cc1)c1cc(C(=O)OC)ccc1OC — higher, -0.265
- C=C(C)[C@@H]1CC=C(C(O)C2C=CC3C(=O)N(C)C(=O)C3N2Nc2ccccc2)CC1 (stereo partly drawn) — higher, 0.849
- O=C1N[C@@H](Cc2ccccc2)C(=O)N2[C@@H]1C[C@@H](C(=O)O)[C@H]2c1cccc(OCCO)c1 — higher, -2.58
- COC(=O)C(CC#Cc1ccc2c(c1)[C@]1(C(=O)N2)[C@H](c2ccc(OCCO)cc2)N2[C@H](c3ccccc3)[C@H](c3ccccc3)OC(=O)[C@H]2[C@@H]1C(=O)Nc1nc2ccccc2s1)C(=O)OC — higher, -0.983
- C=CCN1C(=O)[C@@]2(Cc3ccccc31)N=C(c1ccc(OCCCO)cc1)O[C@H]2c1ccccc1 — higher, 0.161

With `COc1cc2c(cc1O)C(c1cccs1)N(C)CC2` (stereo not drawn) the composite z-score was -8.08 (active).

Source: PubChem BioAssay
